Screening results (PubChem)
D1 potentiator = Potentiators of Human D1 Dopamine Receptor: qHTS. HEK293 TREx D1 cells, calcium flux, dopamine EC20 potentiation. 0.036% of 360,000 active. potentiation, % at 10 µM. D(1A) dopamine receptor (Homo sapiens), P21728; in the data active = potentiation above about 30%; note: 0% is about no effect
DRD3 agonist = qHTS of D3 Dopamine Receptor Agonist: qHTS; D(3) dopamine receptor (Homo sapiens), P35462; D3R DiscoveRx beta-arrestin cells, luminescence, 90 min; max activation, %; 0.58% of 410,000 active; in the data active = max activation above about 30%; note: 0% is about no effect
Target sequence (P35462 whole entry, looked up): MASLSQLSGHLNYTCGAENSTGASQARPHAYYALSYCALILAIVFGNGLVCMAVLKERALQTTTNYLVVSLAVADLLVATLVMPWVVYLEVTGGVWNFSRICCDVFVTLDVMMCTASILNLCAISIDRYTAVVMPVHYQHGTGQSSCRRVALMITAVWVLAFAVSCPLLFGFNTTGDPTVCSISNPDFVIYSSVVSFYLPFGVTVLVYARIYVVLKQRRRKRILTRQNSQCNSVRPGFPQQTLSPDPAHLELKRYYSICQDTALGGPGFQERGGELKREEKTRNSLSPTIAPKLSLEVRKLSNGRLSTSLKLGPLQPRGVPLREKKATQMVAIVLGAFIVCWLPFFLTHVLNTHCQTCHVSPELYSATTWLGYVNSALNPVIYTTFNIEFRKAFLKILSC
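Agonist-mode cell screen: cells plated at 1500/well and incubated overnight at 37 °C, then exposed to library compounds for 90 min at 37 °C. Detection reagent was added for 30–60 min at room temperature, and luminescence was read.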
D1 antag = Antagonist of Human D 1 Dopamine Receptor: qHTS. D(1A) dopamine receptor (Homo sapiens), P21728. HEK293 TREx D1 cells, calcium flux, dopamine EC80; hits give low values. activity change, negative = inhibition, % at 10 µM. 3.2% of 360,000 active; in the data active = activity change below about -30%; note: % is set by controls: 0 for no effect and ±100 for the full control effect
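Tetracycline-induced HEK293 T-REx cells with force-coupled D1 receptor were loaded with a no-wash calcium dye. Compound was added after a 10 s baseline and read kinetically for 180 s; EC80 dopamine was then added and calcium flux followed another 180 s.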
D3 antag = qHTS of D3 Dopamine Receptor Antagonist: qHTS; 2.5% of 360,000 active; AID 652054, 2013; D(3) dopamine receptor (Homo sapiens), P35462; D3R cells, DiscoveRx beta-arrestin luminescence, antagonist mode; hits give low values; max response, negative = inhibition, %; in the data active = max response below about -50%; inconclusive = no clear call, values can overlap the other calls; note: % is set by controls: 0 for no effect and ±100 for the full control effect
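Cells plated overnight at 1500 cells/well, then exposed to library compounds with dopamine controls for 90 minutes at 37 degrees C. DiscoveRx reagent added for 30–60 minutes at room temperature; luminescence read, quantitative HTS format.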
D1 ag = Allosteric Agonists of the Human D1 Dopamine Receptor: qHTS; D(1A) dopamine receptor (Homo sapiens), P21728; 1% of 360,000 active; HEK293 T-REx D1 cells, calcium flux, agonist mode; activation, % at 2 µM; in the data active = activation above about 30%; note: 0% is about no effect
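Agonism was scored from calcium flux recorded over 180 s (1 read/s) after pintool compound addition, following a 10-cycle baseline. Cells were inducible force-coupled HEK293 TREx D1, plated overnight at 30 C and loaded with no-wash calcium dye.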
Numbers without * were called inactive; ? = inconclusive; . = not tested or not shown. Compounds with a hit are over-represented: about 6% of the library has one in this group of screens.

SMILES	D1 potentiator	DRD3 agonist	D1 antag	D3 antag	D1 ag
COc1ccc(OC)c(NC(=O)[C@H](CSCc2ccccc2)N2Cc3ccccc3C2=O)c1	-6	3	-3	.	6
N#Cc1ccc(-c2ccc(OCC(=O)Nc3cccnc3)cc2)cc1	-7	9	-45*	7	20
Cc1cccc(N(CC(=O)NCCSCc2ccccc2)S(=O)(=O)c2ccccc2)c1C	0	1	0	.	30*
COc1cccc(CNC(=O)c2ccc3c(c2)sc2nc(-c4ccccc4)cn23)c1OC	0	5	-2	.	1
CC(Nc1oc(-c2ccc(COc3ccccc3)o2)nc1C#N)c1ccccc1 (configuration not stated)	-1	-9	17	.	1
Cc1ccc(C(=O)NCCSc2c(C)[nH]c3ccccc23)cc1[N+](=O)[O-]	-11	1	-70*	-3	0
CCc1cccc(OCCCCNCCOC)c1	1	-13	11	-67*	6
COc1ccc2ccccc2c1CN1CCN(C(=O)c2ccco2)CC1	.	48*	4	-10	17
COc1cc(CNn2c(C)n[nH]c2=S)cc(Cl)c1OCc1ccc(F)cc1	-2	-20	-1	-29	37*
Cc1ccc(S(=O)(=O)C2CS(=O)(=O)CC2O)cc1 (configuration not stated)	-1	0	3	18	4
Oc1ccc2ccccc2c1CN1CCN(C/C=C/c2ccccc2)CC1	-5	-26	7	-56*	5
COC/C=C/C1=CC(=O)C[C@H](c2ccc3c(c2)OCO3)C1	-4	2	.	5	0
O=C(CCN1CCN(c2ccccc2)CC1)NNC(=O)Cc1ccc(Br)cc1	-9	-9	-39*	?	1
CSC1=NC(C)(C)CC2(C)Nc3ccccc3N12 (configuration not stated)	1	16	-32*	16	0
Cc1ccc(-c2c(C)n3c4c(=O)n(C)c(=O)n(C)c4nc3n2CCCO)cc1	-3	37*	3	.	-1
Cc1cc([N+](=O)[O-])nn1Cc1ccc(C(=O)N/N=C/c2ccc(O)cc2O)cc1	-5	4	-33*	8	1
CS(=O)(=O)N1CCc2cc(C(=O)NC3CC3)ccc21	-3	9	-37*	-12	4
Cn1c(NCc2ccccc2F)nc2ccccc21	-2	-12	17	.	-3
COc1ccc(Br)cc1CN(C)CC(=O)Nc1ccccc1Cl	-2	1	-8	51	4
Cc1cc(C(=O)N2CCCC(N3CCN(c4cccc(Cl)c4)CC3)C2)n(C)n1 (configuration not stated)	-4	1	15	11	6
CCOc1ccc(OCC)c(NC(=O)c2cc(S(=O)(=O)N3CCc4ccccc43)cn2C)c1	-3	4	-8	.	-1
Cc1cc(=O)[nH]c(N2CCN(Cc3ccccc3)CC2)n1	0	1	5	-7	1
COc1ccc(C(CCNCc2ccc(F)cc2)c2ccc(F)cc2)cc1 (configuration not stated)	10	-11	0	-12	46*
CC(C)(C)c1ccc(OCCC(=O)OCC(=O)NC2CCCCC2)cc1	-2	5	-44*	3	4
Cc1ccc2onc(CC(=O)Nc3cccc(C(F)(F)F)c3)c2c1	-6	-17	-75*	.	0
SMILES	D1 potentiator	DRD3 agonist	D1 antag	D3 antag	D1 ag
CCc1ccc(C2C(C(=O)Nc3ccc(Cl)cc3)=C(C)Nc3ncnn32)cc1 (configuration not stated)	5	7	7	.	0
CCC(=O)Nc1ccc(C)cc1-c1nc2ccccc2n(C(C)C(=O)Nc2ccccc2CC)c1=O (configuration not stated)	-2	-15	0	.	3
O=C(COC(=O)c1ccc2c(c1[N+](=O)[O-])C(=O)c1ccccc1C2=O)NC1CC1	-3	-9	-5	-64*	0
CCCCCn1c(CN2CCN(C(=O)OCC)CC2)nc2c1c(=O)n(C)c(=O)n2C	.	2	.	0	.
CNC(=S)N/N=C(\C)c1ccc(Cl)c(Cl)c1	3	-2	2	-6	-4
CN(C)S(=O)(=O)N1C(=O)c2ccccc2C1=O	1	1	10	2	4
O=C(CCC(=O)CCN1CCCCC1)CCN1CCCCC1	-1	-1	12	-67*	1
CCN1CCN(C2=C(Cl)C(=O)N(Cc3ccccc3)C2=O)CC1	-9	-7	10	-50*	1
Cc1csc2nc(-c3cccc(NC(=O)C(C)C)c3)cn12	-1	-21	-12	.	-1
O=C(NCC1CCN(Cc2cccc(F)c2)CC1)c1cc2ccc3cccnc3c2[nH]1	-4	-20	-2	.	-1
Cc1ccc(-c2cc(-c3coc4ccc(Cl)cc4c3=O)c3c(n2)-c2ccccc2OC3)cc1	-3	7	-2	.	-1
O=C(COc1ncnc2ccccc12)Nc1ccc(Cl)c(S(=O)(=O)N2CCOCC2)c1	-1	3	-38*	10	4
COc1ccc2cc3cc(C(=O)NCCN4CCN(Cc5ccccc5)CC4)oc3nc2c1	-6	-12	20	-61*	1
Cc1ccc(N2C(=O)CSC23C(=O)N(CC(=O)Nc2ccc(C)cc2C)c2ccccc23)cc1 (configuration not stated)	-4	-3	-8	.	1
Cc1ccc(C(=O)OCC(=O)N2CCCC2)cc1	-7	-2	-56*	4	1
CCOc1ccc(N2CC(C(=O)Nc3cc(OCC)c(N4CCOCC4)cc3OCC)CC2=O)cc1 (configuration not stated)	0	-2	8	-23	2
COc1cc(CN2CCC(C(=O)N3CCN(c4ccccc4F)CC3)CC2)cc(OC)c1OC	5	-6	4	-53*	1
CC(OC(=O)c1ccccc1O)C(=O)Nc1ccc(Cl)cn1 (configuration not stated)	0	-4	-11	-26	1
CC1CCCN(S(=O)(=O)c2ccc(S(=O)(=O)N3CCC4(CC3)OCCO4)cc2)C1 (configuration not stated)	1	-7	-5	3	3
O=C(O)CCCN1C(=O)/C(=C\c2ccccc2OCc2ccccc2)SC1=S	-5	0	-7	29	4
CCOC(=O)N1CCc2c(sc3c2c(=O)n(-c2ccc(CC)cc2)c(=O)n3CC(=O)Nc2ccc(C)cc2)C1	0	1	20	.	1
O=C(Nc1nnc(-c2ccccc2)o1)Nc1ccc(F)cc1F	-2	2	-31*	0	3
CC1CCN(CCCNC(=O)c2cc(Sc3ccc(F)cc3)nc3ccccc23)CC1	-1	-34	-10	.	44*
